Bioassay records deposited in PubChem BioAssay by National Center for Advancing Translational Sciences (NCATS).
Compounds with a hit are over-represented: about 0.4% of the library has one in this group of screens.
AID inhibitor: inhibitors of human activation induced cytidine deaminase; Potency, µM (doses to about 115 µM), actives largely listed as inhibitors; AID 1347428; 91,000 tested, 0.32% active; AID deamination FRET fluorescence, UDG-coupled, 4 h; Q9GZX7; further: nearly all actives have a fitted effect of over 25% in size
Target sequence (Q9GZX7 whole entry, looked up): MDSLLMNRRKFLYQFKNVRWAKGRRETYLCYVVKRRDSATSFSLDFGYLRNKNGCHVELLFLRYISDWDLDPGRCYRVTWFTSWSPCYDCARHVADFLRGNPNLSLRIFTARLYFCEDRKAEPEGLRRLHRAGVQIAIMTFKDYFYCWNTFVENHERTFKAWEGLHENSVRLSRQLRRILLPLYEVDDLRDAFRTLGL
UDG counterscr: counter-screen for AID inhibitors: uracil-DNA glycosylase inhibition; FRET deamination/UDG coupled assay, UDG read, 4 h; 91,000 tested, 0.14% active; Potency, µM (doses to about 115 µM), inactives show at the top dose activity change, negative = inhibition, most hits filed as inhibitors; further: nearly all actives have a fitted effect of over 65% in size
An asterisk follows results filed as active; i = inactive; u = inconclusive; ! = not confirmed by another sample; [ ] = remark or other dose. The call rests on the fitted dose curve; in most records, active means well fitted curve in the direction sought with a large enough effect; inconclusive means small, poorly fitted or top-dose-only effect, or another doubt; inactive means no such curve, though single readings can be large; an effect the other way counts as inactive or inconclusive. On the % scale 0 is the no-effect control and ±100 the full control effect; potency means the concentration at half of the fitted maximal effect.

SMILES | AID inhibitor | UDG counterscr
CCOc1ccccc1N1CC(c2nc3ccccc3n2CCCCOc2ccccc2)CC1=O (stereo not drawn) | i | -15%
COc1cc(C2CC(=O)Nc3nc(N4CCCCC4)sc32)cc(OC)c1OC (stereo not drawn) | 35µM* | -8%
CCC1CCCCN1S(=O)(=O)c1ccc2c(c1)CCCN2C(C)=O (stereo not drawn) | i | 0%
O=C1c2ccccc2-c2ccccc21 | i | 0%
COc1ccccc1N1CCN(C(=O)c2cc3c(-c4ccccc4F)nn(C)c3s2)CC1 | u | -13%
Cn1c(=O)c2c(-c3ccccc3)n3c(c2n(C)c1=O)C(c1cc(Cl)ccc1O)Nc1ccccc1-3 (stereo not drawn) | i | u
COc1ccc(-c2nn(C)c3sc(C(=O)N4CCN(c5ccccc5F)CC4)cc23)cc1OC | u | 89µM*
O=C(CCSc1ccc(F)c(F)c1)NC1CCOc2ccccc21 (stereo not drawn) | i | 2%
COc1ccc(/C=C/C(=O)NC2CC2)cc1 | i | -4%
CCCOc1ccc(-c2nn(-c3ccccc3)cc2C2NC(=O)NC(C)=C2C(=O)OC)cc1 (stereo not drawn) | u | -22%
O=C(Cc1ccc(Br)cc1)Nc1cccc2ncccc12 | i | 6%
CCC(C)(C)NC(=O)CSc1nc(C)c(C)n1C1CCCCC1 | i | -1%
Cc1nc(/C=C/C(=O)N(Cc2ccccc2)C2CC2)cs1 | i | 6%
Cc1ccc(CNC(=O)C2CCCN(c3nc4ccccc4n4cccc34)C2)cc1 (stereo not drawn) | 79µM* | -9%[57.5 µM]
COc1ccccc1N1CCN(CCCNC(=O)c2cnn(-c3ccc(C)c(C)c3)c2C2CCN(C(=O)OC(C)(C)C)CC2)CC1 | 50µM* | 12%
Cn1c(CC(=O)Nc2ccccc2)nnc1SCC(=O)NC12CC3CC(CC(C3)C1)C2 | i | 8%
COc1ccc(Nc2ncc3c(n2)CCN(Cc2ccc(Br)s2)C3)c(OC)c1 | i | -8%
O=C(CC1N=C2c3ccccc3N=C(SCc3ccc(Cl)cc3)N2C1=O)NC1CCCCC1 (stereo not drawn) | i | 26%
Cc1ccc(-c2nc3c(c(SCC(=O)N(C)c4ccccc4)n2)Cc2c(CO)cnc(C)c2O3)cc1 | u | 3%
COc1ccc(-c2nc3c(c(SCC(=O)Nc4cccc(O)c4)n2)Cc2c(CO)cnc(C)c2O3)cc1 | 45µM* | -15%
CN(C)CCNC(=O)CCn1ccc2cc(S(=O)(=O)N3CCCCC3)ccc21 | i | 61%
Clc1ccccc1-c1nc(-c2ccc(Br)cc2)no1 | i | -7%
Cc1cc(NC(=O)c2oc3c(c2C)-c2[nH]ncc2CC3)ccc1Br | 35µM* | -17%[57.5 µM]
O=C(c1cc2ccc3cccnc3c2[nH]1)N1CCN(c2ccc(Cl)cc2)CC1 | i | -5%
Fc1ccc(C2=NC(C(F)(F)F)(C(F)(F)F)N=C3C=CC=CN32)cc1 | i | 0%
SMILES | AID inhibitor | UDG counterscr
COc1ccc(N(C)C(=O)c2cn(C3CCCCC3)c(=O)c3c2c2ccccc2n3C)cc1 | 40µM* | u
COc1ccc(-c2c3c(=O)n(C)c(=O)n(C)c3c3n2-c2ccccc2NC3c2ccccc2OC)cc1 (stereo not drawn) | u | 79µM*
O=C(C1=C(O)C(=O)N(c2nc3ccc(Cl)cc3s2)C1c1ccco1)c1ccco1 (stereo not drawn) | 50µM* | -5%
Cc1cccc(OCCC(=O)NC23CC4CC(CC(C4)C2)C3)c1 | i | -6%
O=C1c2ccccc2C(=O)C1(c1ccccc1)N1CCN(c2cccc(C(F)(F)F)c2)CC1 | 25µM* | -14%
O=C(Cn1nc(Cc2cccnc2)c2ccccc2c1=O)N1CCN(c2ccc(F)cc2)CC1 | i | -4%[57.5 µM]
CCn1cc(C(=O)NCCc2ccccc2)c(=O)c2cc(S(=O)(=O)N3CCc4ccccc4C3)ccc21 | u | -14%
CCCCC(=O)Nc1oc2c(C)cccc2c(=O)c1-c1ccccc1 | i | 79µM*
Cc1ccc(-n2ncc(C(=O)NCCc3ccccc3)c2C2CCN(C(=O)OC(C)(C)C)CC2)c(C)c1 | 25µM* | -21%
COc1cc(NC(=O)c2cn(C3CCCC3)c(=O)c3c2c2ccccc2n3C)cc(OC)c1OC | i | 1%
O=C(Nc1ccc(OC(F)(F)F)cc1)C1CCN(S(=O)(=O)c2cccs2)CC1 | i | u
CCN1CCN(CCCNC(=O)c2cnn(-c3ccc(C)cc3)c2C2CCN(C(=O)OC(C)(C)C)CC2)CC1 | i | 10%
CCCCSCCCNC(=O)C1CCN(Cc2nc(-c3ccc(CC)cc3)oc2C)CC1 | u | 89µM*
CCCCCCCCc1ccc(-c2ccc(C(=O)O)cc2)cc1 | 89µM*! | -3%
CN(C)C(=O)c1ccc2oc(CN3CCN(C(=O)Nc4ccc(F)cc4F)CC3)nc2c1 | i | 1%
Cc1ccc(NC(=O)Cc2nnc(SCC(=O)NC34CC5CC(CC(C5)C3)C4)n2C)cc1C | i | 89µM*
COc1ccccc1C1c2c(n[nH]c2C)Nc2[nH]c(=O)[nH]c(=O)c21 (stereo not drawn) | i | -1%
N.N.N.N.N.N.N.N.N.N.N.N.N.N.O.O.[Ru+4].[Ru+5].[Ru+5] | 22µM* | 32µM*
N#Cc1nc(-c2ccccc2)c(-c2ccc3c(c2)-c2cc(-c4nc(C#N)c(C#N)nc4-c4ccccc4)ccc2C3=O)nc1C#N | i | -10%
COc1cccc(-c2nc(CS(=O)CC(=O)N3CCN(c4cccc(C(F)(F)F)c4)CC3)c(C)o2)c1 (stereo not drawn) | 45µM* | -14%[57.5 µM]
COc1cccc(CNC(=O)CC(c2ccc(C)cc2)N2Cc3ccccc3C2=O)c1 (stereo not drawn) | u | 2%
Cc1ccc(Cl)cc1NC(=O)Nc1nnc(N(C)Cc2ccccc2)s1 | i | 89µM*
Cc1ccc(Cl)cc1N1CCN(C(=O)c2cnc(N3CCOCC3)c3ccccc23)CC1 | 22µM* | u
CC(=O)c1ccc(N2CCN(C(=O)C3CCN(S(=O)(=O)c4c(C)noc4/C=C/c4ccc(C)cc4)CC3)CC2)cc1 | i | 1%
Cn1ccnc1Sc1ncc(C(F)(F)F)cc1Cl | i | -6%
SMILES | AID inhibitor | UDG counterscr
CC(=O)Nc1ccc(SCCS(=O)c2ccccc2)cc1 (stereo not drawn) | i | 3%
CCN(C(=S)Nc1cc(S(=O)(=O)N(C)C)ccc1C)c1cccc2ccccc12 | 79µM* | u
c1ccc(CNCc2ccc(OCc3ccccc3)cc2)cc1 | i | -9%
Cn1cc(C(=O)N2CCN(c3cccc(C(F)(F)F)c3)CC2)c2c3ccccc3n(C)c2c1=O | u | 79µM*
CCc1ccc(NC(=O)c2cnc(SC)nc2-c2ccccc2)cc1 | i | 7%
CC(=O)Oc1ccc(C2C(C#N)=C(N)OC3=C2C(=O)CC(C)(C)C3)cc1 (stereo not drawn) | i | -4%
CCC(=O)Nc1ccc(Cl)c(NC(=O)c2ccc3c(c2)OCCO3)c1 | i | u
OC1CCN(c2nc(C(F)(F)F)nc3ccccc23)CC1 | i | 4%
CCc1ccc(C(=O)COC(=O)c2ccc(C(=O)c3ccccc3)cc2)cc1 | i | -10%
CCOC(=O)c1c(C)oc2nc(C)nc(NCc3ccc(Cl)cc3)c12 | i | 8%
CCn1cc2nc(SCc3ccc(C)cc3)n(CCc3ccccc3)c(=O)c2n1 | u | -23%
CCOc1ccc(NC(=O)CSc2nc(-c3ccc(OC)cc3)nc3c2Cc2c(CO)cnc(C)c2O3)cc1 | i | 2%
CCc1cc(C(c2ccccc2Cl)N2CCN(C)CC2)c(NC(=O)c2ccco2)s1 (stereo not drawn) | i | -13%
O=C1c2ccccc2-c2onc3c(N4CCN(C5CCCCC5)CC4)cc(NCCO)c1c23 | i | -4%
C=CCSc1nnc(NC(=O)c2cc(=O)c3ccc(Br)cc3o2)s1 | i | 5%
COC(=O)c1sc(N2C(=O)C(=O)/C(=C(/O)c3ccc(C)c(F)c3)C2c2ccccc2F)nc1C (stereo not drawn) | 79µM* | -5%
CCn1cc2nc(SCc3cccc(C(F)(F)F)c3)n(Cc3ccc(Cl)cc3)c(=O)c2n1 | 25µM* | -29%
C=Cc1ccc(CSc2nc(-c3ccc(Cl)cc3)nc3c2Cc2c(CO)cnc(C)c2O3)cc1 | i | -9%
